What all share (assay): PBM binding z-score (relative to random genomic background probes); higher = stronger binding; sequences stand for … in GC…GCGATTGACAGCGTAGAATGAAGG
Assay [1] has as its system FXR:RXRa (NR concentration 270 nM, RXRa partner concentration 90 nM). The method, boiled down: (§1)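 Custom Agilent 4×180K protein-binding microarrays carried double-stranded probes, each with a 34-nt variable region. These regions held direct-repeat seeds, single-nucleotide variants, half-site ablations and random human genomic background sequences. Ligand-free nuclear receptor dimers were incubated on the arrays for 1 h, antibodies against each partner (one per run) detected binding, and scanned fluorescence was regression-normalized. Binding z-scores take the random background probes as reference.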

Assay [2] deals with LXRa:RXRa (NR concentration 270 nM, RXRa partner concentration 90 nM). An outline of the steps: as §1
The test system of assay [3] is LXRa homodimer (NR concentration 270 nM). The method, boiled down:
as §1

The test system of assay [4] is LXRb:RXRa (NR concentration 270 nM, RXRa partner concentration 90 nM). The method, boiled down:
as §1

The subject of assay [5] is LXRb homodimer (NR concentration 270 nM). An outline of the steps:
as §1

In assay [6] the test system is PPARa:RXRa (NR concentration 270 nM, RXRa partner concentration 90 nM). An outline of the steps:
as §1

For assay [7], the system named is PPARg:RXRa (NR concentration 180 nM, RXRa partner concentration 90 nM). The method, boiled down: as §1
For assay [8], the system named is PPARg:RXRa 270nM:90nM, anti-RXR (NR concentration 270 nM, RXRa partner concentration 90 nM). The method, boiled down: as §1
Assay [9] has as its system PPARg:RXRa 30nM:10nM, anti-RXR (NR concentration 30 nM, RXRa partner concentration 10 nM). An outline of the steps: as §1
Assay [10] relates to PPARg:RXRa 90nM:30nM, anti-RXR (NR concentration 90 nM, RXRa partner concentration 30 nM). An outline of the steps: as §1

Turning to TCTATTAGTTGAAGTGCAACCGACGAGTCCGTTT, the PBM binding z-score is 0.802 in assay [1]; 0.953 in assay [2]; 0.178 in assay [3]; 0.755 in assay [4]; 0.464 in [5]; 1.02 in assay [6]. Moreover, the PBM binding z-score was -0.119 in [7], 2.15 in assay [8], 3.77 in assay [9] and 2.88 in [10].
On to TGTCAAAGTTTAAAGGTAACGTAAGTATCCACAC, for which the PBM binding z-score is 1.49 in [1]; 1.72 in [2]; 0.175 in assay [3]; 1.29 in [4]; -0.187 in [5]; 2.79 in [6]. Besides, the PBM binding z-score is 4.23 in assay [7], 4.3 in assay [8], 1.98 in assay [9] and 3.41 in assay [10].
On to TTACCCAGGTGAGCTGAGGTCGTTGATCCAACTC, for which the PBM binding z-score in assay [1] is 1.83; in assay [2], 0.726; in assay [3] it was -0.313; in assay [4] it was 0.515; in assay [5], -1.12; in assay [6], 1.35. For the same sequence, the PBM binding z-score in assay [7] was 0.177; in [8] it was 0.382; in [9] it was -0.172; in assay [10] it was 0.184.
Take CCTCGGAGGACAGAAGGTCAGAACTGTCCGCTTT: the PBM binding z-score was 0.99 in assay [1]; 1.35 in assay [2]; 0.337 in [3]; 1.03 in assay [4]; -0.707 in [5]; 1.54 in [6]. The PBM binding z-score in [7] is -0.0634; in assay [8], 0.635; in [9], -0.743; in assay [10], 0.0441.
As for CCGACTGGGCCACGAAAGGTCATTGATTCAGTGA, the PBM binding z-score is 3.33 in assay [1]; 4.99 in assay [2]; 3.8 in assay [3]; 4.13 in assay [4]; -0.0773 in assay [5]; 4.31 in [6]. Moreover, the PBM binding z-score in assay [7] amounted to 3.41; in assay [8], 4.06; in assay [9], 1.52; in assay [10], 3.16.
Turning to CCGACCGGGGCAGAAAGGTTACCATACCATCCGG, the PBM binding z-score was 0.539 in assay [1]; 0.79 in assay [2]; -0.149 in assay [3]; 0.91 in [4]; -1.19 in [5]; 1.89 in assay [6]. Also, the PBM binding z-score is 0.899 in assay [7], 1.07 in assay [8], -0.267 in [9] and 0.343 in assay [10].
In the case of TCGGCTAGGTCAGTTGGTCAGCTAACGAGCTGCC, the PBM binding z-score is 1.1 in assay [1]; 0.58 in assay [2]; -0.132 in assay [3]; 0.27 in assay [4]; -0.753 in assay [5]; 1.48 in assay [6]. In addition, the PBM binding z-score amounted to 0.0282 in assay [7], 1.28 in assay [8], 0.913 in assay [9] and 1.11 in assay [10].
On to ACAGACAGGTTAGTGAAGGTAACTCAGCTGGACG, for which the PBM binding z-score was 0.616 in assay [1]; 0.393 in assay [2]; -0.196 in [3]; -0.21 in assay [4]; -0.3 in assay [5]; 0.259 in assay [6]. In addition, the PBM binding z-score was 0.68 in assay [7], 0.049 in assay [8], -0.22 in assay [9] and 0.0314 in assay [10].
Take ATCTCTAGGTAAGACTCAGTTCAGTGGAGAACGC: the PBM binding z-score turned out to be 0.367 in assay [1]; 0.505 in assay [2]; 0.914 in assay [3]; 0.328 in assay [4]; 0.692 in [5]; 0.228 in assay [6]. For the same sequence, the PBM binding z-score in assay [7] amounted to 0.00731; in assay [8], 0.28; in assay [9] it was 0.129; in assay [10], 0.315.
Take CAAACTAGGTCACGAAAGATCAAAGTCGAATGAC: the PBM binding z-score was determined as 4.53 in assay [1]; 5 in [2]; 0.705 in assay [3]; 3.03 in assay [4]; 0.541 in assay [5]; 5.84 in assay [6]. In addition, the PBM binding z-score amounted to 9.56 in [7], 7.69 in assay [8], 6.2 in assay [9] and 7.72 in assay [10].
On to ATTTGTAGGTTAGCTGGGGTCATTCAGACTAGGC, for which the PBM binding z-score was found to be 4.72 in assay [1]; 6 in [2]; 4.63 in assay [3]; 5.23 in assay [4]; 2.54 in assay [5]; 5.2 in assay [6]. Besides, the PBM binding z-score in assay [7] turned out to be 4.29; in [8], 4.6; in assay [9] it was 2.42; in [10] it was 3.79.
For TCATATAGGTAATACCGGTGAAAGTCGGCATCTA, the PBM binding z-score in [1] was determined as 0.519; in assay [2] it was 0.637; in assay [3] it was 0.169; in [4], 0.726; in [5], 0.0983; in assay [6], 1.44. The PBM binding z-score was 0.698 in [7], 2.2 in assay [8], 4.02 in [9] and 3.31 in [10].

The values are drawn from the supplement of paper PMC6555819.
